Data on 4 molecules can be found in PubChem BioAssay (NCATS).

The nature of assay [1]: qHTS for Inhibitors of Ubiquitin-specific Protease USP2a Using CHOP2 as the Reporter: K633 Counterscreen (AID 652168). Also: series mostly up to about 57 µM; % of control where 0% means no effect. In short, it runs like this: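 Detection-system control: fluorescence of K48-linked DiUb-4IQF substrate (100 nM as added) tracked over time, Ex 525/Em 598, with pinned compounds and no enzyme, in pH 8 Tris buffer containing beta-mercaptoethanol and 0.05% Chaps.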

Assay [2] in a line: qHTS for Inhibitors of Ubiquitin-specific Protease USP2a Using CHOP2 as the Reporter: Cytotox Assay (AID 652170). Also: nearly all actives have a fitted effect of over 70% in size. Also: potency is read from the fitted curve at half-maximal effect. The method in brief:
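Cytotoxicity read as ATP luminescence (CellTiter-Glo) after 72 hr compound treatment at 37 deg C. Cells: HCT116, 600/well in DMEM plus 10% FBS. Normalization between DMSO-treated cells and cell-free wells.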

For assay [3], the target named is Ubiquitin carboxyl-terminal hydrolase 2 (Homo sapiens) (UniProt O75604). In words: qHTS for Inhibitors of Ubiquitin-specific Protease USP2a Using CHOP2 as the Reporter: K484 Substrate (AID 652173).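 Also: cleavage of internally quenched K48 di-ubiquitin substrate measured as rising fluorescence over time; nearly all actives have a fitted effect of over 70% in size.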 In short, it runs like this: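 Kinetic fluorescence (Ex 525/Em 598) tracked cleavage of an internally quenched K48 di-ubiquitin substrate, added as a 100 nM solution. The enzyme was added as a 5 nM USP2 solution before compound pinning, with no-enzyme controls. Buffer: Tris pH 8, beta-mercaptoethanol, CHAPS.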
A general note: In qHTS, concentration-response curves come from the screen itself.

Assay [4] addresses Calcium and integrin-binding protein 1 (Homo sapiens) (UniProt Q99828). In words: Primary qHTS for Identification of Calcium Integrin Binding Protein 1 (CIB1) Competitor (AID 1508620).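 Also: GST tagged CIB1 binding a fluorescein labelled alphaIIb integrin peptide tracer; top concentration of the series differs between compounds; % is scaled to controls: 0 for no effect and ±100 for the full control effect.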 The method in brief:
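Fluorescence polarization competition: CIB1-GST (1 uM final) preincubated with compound 15 min at room temperature, then FITC-labeled alphaIIb peptide (100 nM final) added for another 15 min. Polarization read at Ex 480/Em 540.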

Assay [5] concerns the target Rap guanine nucleotide exchange factor 3 (Homo sapiens) (UniProt O95398). Kind of assay: Confirmatory qHTS for antagonist of cAMP-regulated guanine nucleotide exchange factor 3 (EPAC1) (AID 1645880).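 Also: plate controls were DMSO only for no effect and full effect of the ATA control for full effect; nearly all actives have a fitted effect of over 55% in size.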 In short, it runs like this:
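Released BODIPY-GDP fluoresces less than Rap1-bound BODIPY-GDP; the signal is followed at 480/540 nm at 5-min intervals over 30 min, after 5 min at room temperature. Reactions contain 100 nM EPAC1, 250 nM RAP1B-BODIPY-GDP and 50 uM GDP; results are normalized to ATA and DMSO.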

The target is the same in assay [6]. Kind of assay: Confirmatory qHTS for agonist of cAMP-regulated guanine nucleotide exchange factor 3 (EPAC1) (AID 1645881).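 Also: EPAC1 catalysed release of BODIPY-GDP from Rap1B seen as fluorescence loss; 100% = effect of cAMP agonist control; nearly all actives have a fitted effect of over 75% in size.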
In assay [7] the target is Rap guanine nucleotide exchange factor 4 (Homo sapiens) (UniProt Q8WZA2). In words: Confirmatory qHTS for agonist of cAMP-regulated guanine nucleotide exchange factor 4 (EPAC2) (AID 1645884). Also: % is scaled to controls: 0 for no effect and ±100 for the full control effect; nearly all actives have a fitted effect of over 65% in size.
Assay [8] shares this target. Kind of assay: Confirmatory qHTS for antagonist of cAMP-regulated guanine nucleotide exchange factor 4 (EPAC2) (AID 1645885). Also: % is scaled to controls: 0 for no effect and ±100 for the full control effect; nearly all actives have a fitted effect of over 25% in size.
Assay [9] addresses Rap guanine nucleotide exchange factor 3 (Homo sapiens) (UniProt O95398). Kind of assay: Counterscreen qHTS for agonist of cAMP-regulated guanine nucleotide exchange factor 3 (EPAC1) (AID 1645889). Also: % of control where 0% means no effect; nearly all actives have a fitted effect of over 40% in size. In short, it runs like this: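 Measured: fluorescence of BODIPY-GDP bound to Rap1B, which falls as exchange proceeds. Conditions include 50 uM competing GDP, 5 and 30 min reads, and a later cAMP challenge for antagonist detection.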
In general terms: A counterscreen serves to expose hits that act by an unwanted route or on another target.

The nature of assay [10]: Primary qHTS for inhibitors of nuclear receptor binding SET domain protein 2 (NSD2) in an isogenic RCH-ACV NSD2 p.E1099K mutant (9B) (AID 1645876). Also: potency is read from the fitted curve at half-maximal effect; nearly all actives have a fitted effect of over 70% in size.
Assay [11] in a line: Primary qHTS for inhibitors of nuclear receptor binding SET domain protein 2 (NSD2) in an RCH-ACV wild type WT cells (2C) (AID 1645877). Also: potency is read from the fitted curve at half-maximal effect; nearly all actives have a fitted effect of over 70% in size.
Assay [12] has as its target Glutathione peroxidase 1 (Homo sapiens) (UniProt P07203). In words: Primary qHTS Assay for Inhibitors of Recombinant Selenoprotein Glutathione Peroxidase 1 (GPX1) (AID 1845191). Also: nearly all actives have a fitted effect of over 65% in size. The method in brief: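 GPX1 10 nM, GR 100 nM, GSH 1 mM, NADPH 0.5 mM, CHP 0.5 mM (final). 30-min cpd preincubation, RT. Ex340/Em450 read t=0, t=15 min.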
A short description of assay [13]: qHTS drug screen for cell cycle checkpoint inhibitors in PARPi-resistant BRCA-mutant ovarian cancer cell lines. (AID 1963452; calls by dose curve). The settings on record: PEO1/OlaR viability, CellTiter-Glo luminescence, 96 h, stronger effect = lower value. In short, it runs like this: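 PEO1, PEO4 and PEO1/OlaR ovarian cancer cells, 600 per well, exposed 96 h at 37C to a dilution series. Viability read by CellTiter-Glo luminescence, normalized to DMSO and empty wells; activity summarized as Z-AUC.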

Assay [14] concerns the target N-terminal Xaa-Pro-Lys N-methyltransferase 1 (Homo sapiens) (UniProt Q9BV86). In words: Confirmatory qHTS for Inhibitors of N-terminal methyltransferase 1 (NTMT1): MTaseGlo Assay (AID 1645874). Also: nearly all actives have a fitted effect of over 65% in size. Also: potency is read from the fitted curve at half-maximal effect.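 As to activity change, negative = inhibition: luminescence from SAH made as NTMT1 methylates SPKRIA peptide using SAM; series mostly up to about 100 µM; 0% = DMSO control and -100% = no-enzyme control.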 In short, it runs like this: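 Room-temperature NTMT1 reaction, 30 min, with 100 uM SAM and 1 uM SPKRIA substrate; enzyme 125 nM. Read-out: MTase-Glo luminescence, normalized to no-enzyme and DMSO controls.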

SMILES strings stand for the structures. Results filed as inconclusive are left out. Active and inactive are the calls of the source. Unless noted, calls follow the shape of the dose curve; as a rule, active = well fitted curve in the direction sought with a large enough effect; inconclusive = small, poorly fitted or top-dose-only effect, or another doubt; inactive = no such curve, though single readings can be large; an effect the other way counts as inactive or inconclusive.

Sequence of Calcium and integrin-binding protein 1 (Homo sapiens) (Q99828 whole entry, looked up): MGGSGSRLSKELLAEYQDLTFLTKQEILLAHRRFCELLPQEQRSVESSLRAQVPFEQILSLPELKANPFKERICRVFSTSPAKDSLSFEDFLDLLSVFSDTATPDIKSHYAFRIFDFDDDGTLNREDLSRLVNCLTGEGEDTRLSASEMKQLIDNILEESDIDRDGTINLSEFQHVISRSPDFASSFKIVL
Sequence of Rap guanine nucleotide exchange factor 3 (Homo sapiens) (O95398 whole entry, looked up): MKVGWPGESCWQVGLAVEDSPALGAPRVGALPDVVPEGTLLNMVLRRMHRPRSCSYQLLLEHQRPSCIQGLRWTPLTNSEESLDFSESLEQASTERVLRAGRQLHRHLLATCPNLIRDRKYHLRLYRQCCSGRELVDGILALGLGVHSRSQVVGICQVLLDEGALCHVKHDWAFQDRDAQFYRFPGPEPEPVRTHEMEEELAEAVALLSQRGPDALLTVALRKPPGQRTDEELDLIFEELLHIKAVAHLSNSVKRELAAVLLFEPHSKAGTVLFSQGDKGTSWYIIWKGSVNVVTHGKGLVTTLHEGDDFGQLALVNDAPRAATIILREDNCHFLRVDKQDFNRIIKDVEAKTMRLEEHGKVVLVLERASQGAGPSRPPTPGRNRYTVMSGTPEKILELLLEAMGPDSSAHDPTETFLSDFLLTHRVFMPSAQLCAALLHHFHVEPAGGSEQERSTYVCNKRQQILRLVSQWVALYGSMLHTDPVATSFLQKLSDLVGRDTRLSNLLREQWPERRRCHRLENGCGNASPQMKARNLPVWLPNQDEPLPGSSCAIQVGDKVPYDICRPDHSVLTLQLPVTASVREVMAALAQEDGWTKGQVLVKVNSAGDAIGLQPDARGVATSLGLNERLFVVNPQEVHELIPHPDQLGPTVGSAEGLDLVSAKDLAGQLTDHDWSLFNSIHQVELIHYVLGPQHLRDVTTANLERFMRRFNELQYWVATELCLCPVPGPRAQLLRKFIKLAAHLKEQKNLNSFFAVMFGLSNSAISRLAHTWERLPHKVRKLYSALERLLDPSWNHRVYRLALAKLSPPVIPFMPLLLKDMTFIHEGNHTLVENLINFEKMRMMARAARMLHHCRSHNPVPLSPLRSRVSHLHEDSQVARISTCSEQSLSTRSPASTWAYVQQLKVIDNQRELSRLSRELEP
Sequence of Rap guanine nucleotide exchange factor 4 (Homo sapiens) (Q8WZA2 whole entry, looked up): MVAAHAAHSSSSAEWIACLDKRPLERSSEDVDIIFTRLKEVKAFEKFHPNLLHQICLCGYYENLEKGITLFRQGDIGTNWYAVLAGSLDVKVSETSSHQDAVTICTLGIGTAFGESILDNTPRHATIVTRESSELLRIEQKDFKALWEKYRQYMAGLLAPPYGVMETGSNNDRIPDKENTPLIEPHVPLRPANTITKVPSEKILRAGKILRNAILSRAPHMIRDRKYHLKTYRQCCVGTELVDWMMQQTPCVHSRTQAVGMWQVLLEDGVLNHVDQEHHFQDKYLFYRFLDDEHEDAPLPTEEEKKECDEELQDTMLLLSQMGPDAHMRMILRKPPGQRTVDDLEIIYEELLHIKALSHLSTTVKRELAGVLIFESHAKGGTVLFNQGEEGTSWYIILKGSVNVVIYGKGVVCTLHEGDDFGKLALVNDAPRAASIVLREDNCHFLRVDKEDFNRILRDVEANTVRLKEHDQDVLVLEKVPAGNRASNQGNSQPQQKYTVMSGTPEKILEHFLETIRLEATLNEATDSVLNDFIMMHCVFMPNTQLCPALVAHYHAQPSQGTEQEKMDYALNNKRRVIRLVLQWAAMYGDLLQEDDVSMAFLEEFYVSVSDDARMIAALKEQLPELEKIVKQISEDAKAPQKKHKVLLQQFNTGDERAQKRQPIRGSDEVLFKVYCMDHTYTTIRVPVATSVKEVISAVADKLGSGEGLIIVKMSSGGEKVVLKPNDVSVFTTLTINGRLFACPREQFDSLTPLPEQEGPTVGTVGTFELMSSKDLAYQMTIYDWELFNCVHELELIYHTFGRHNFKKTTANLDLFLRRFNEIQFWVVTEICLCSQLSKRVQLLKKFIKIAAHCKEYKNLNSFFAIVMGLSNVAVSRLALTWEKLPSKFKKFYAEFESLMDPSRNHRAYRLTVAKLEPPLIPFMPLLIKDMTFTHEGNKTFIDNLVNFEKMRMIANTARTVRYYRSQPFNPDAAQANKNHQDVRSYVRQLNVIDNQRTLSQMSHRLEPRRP
Sequence of N-terminal Xaa-Pro-Lys N-methyltransferase 1 (Homo sapiens) (Q9BV86 whole entry, looked up): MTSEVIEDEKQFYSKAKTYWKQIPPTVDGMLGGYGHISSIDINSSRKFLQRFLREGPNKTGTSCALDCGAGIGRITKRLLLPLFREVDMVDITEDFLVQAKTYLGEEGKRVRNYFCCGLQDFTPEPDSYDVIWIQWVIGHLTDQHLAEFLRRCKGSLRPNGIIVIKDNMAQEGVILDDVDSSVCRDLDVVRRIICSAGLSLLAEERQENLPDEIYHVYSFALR
Sequence of Glutathione peroxidase 1 (Homo sapiens) (P07203 whole entry, looked up): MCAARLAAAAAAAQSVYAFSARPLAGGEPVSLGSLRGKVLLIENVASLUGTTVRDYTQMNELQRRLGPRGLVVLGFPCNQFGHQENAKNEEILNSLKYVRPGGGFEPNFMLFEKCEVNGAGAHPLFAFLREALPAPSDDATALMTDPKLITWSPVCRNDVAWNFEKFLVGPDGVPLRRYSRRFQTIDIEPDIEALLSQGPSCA
Sequence of Ubiquitin carboxyl-terminal hydrolase 2 (Homo sapiens) (O75604 whole entry, looked up): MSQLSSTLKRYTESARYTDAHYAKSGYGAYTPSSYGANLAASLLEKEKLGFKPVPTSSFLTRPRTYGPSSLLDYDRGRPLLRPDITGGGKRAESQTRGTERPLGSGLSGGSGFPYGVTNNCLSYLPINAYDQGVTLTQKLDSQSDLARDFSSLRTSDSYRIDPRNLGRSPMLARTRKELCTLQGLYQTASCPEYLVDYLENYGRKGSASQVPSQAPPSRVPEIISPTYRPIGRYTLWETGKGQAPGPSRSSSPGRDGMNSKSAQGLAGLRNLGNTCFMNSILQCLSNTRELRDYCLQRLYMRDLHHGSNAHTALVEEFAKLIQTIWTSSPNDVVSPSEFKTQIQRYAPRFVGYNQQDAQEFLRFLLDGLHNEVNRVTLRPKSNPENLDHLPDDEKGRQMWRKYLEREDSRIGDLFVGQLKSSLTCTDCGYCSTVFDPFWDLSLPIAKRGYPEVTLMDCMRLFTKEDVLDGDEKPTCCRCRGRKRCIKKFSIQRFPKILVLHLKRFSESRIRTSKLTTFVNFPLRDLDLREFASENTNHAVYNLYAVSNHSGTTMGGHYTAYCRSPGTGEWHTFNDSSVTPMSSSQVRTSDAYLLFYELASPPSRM

As to `O=C(CCc1ccccc1)Nc1ccc(S(=O)(=O)Nc2nccs2)cc1`, the molecule was classed as inactive in assay [1] and in assay [6]. Besides, the Potency result in assay [2], in assay [3], in assay [4] and in [5] was “inactive” in each case. For the same molecule, the results for the activation in assay [7] and in assay [9] were 9.99% [at 17.1 µM] (inactive) and 9.8% [at 30.8 µM] (inactive), respectively. Moreover, the activity change, negative = inhibition in [8] is 1.51% [at 12.7 µM] (inactive).

Turning to `Cc1ccc(S(=O)(=O)Nc2cc(C(F)(F)F)ccc2C(=O)Nc2nc(-c3ccccc3)cs2)cc1`, the molecule was classed as inactive in assay [1]. For the same molecule, the results for the Potency in assay [2], in assay [10] and in assay [11] were 2.96 µM (active), 4.17 µM (active) and 4.17 µM (active), respectively. The Potency result in assay [4] and in assay [12] was “inactive” in each case. For the same molecule, the Z-AUC in assay [13] is 0.58 (inactive); in [13] (measured here: PEO1 parental Z-AUC), 0.184; in [13] (measured here: PEO4 Z-AUC), -0.358.

Turning to `CC(=O)Nc1sc2c(c1-c1ccc3scnc3c1)CCNC2`, in [4], the Potency entry was “inactive”. Also, the Potency in assay [14] was 44.7 µM (active).

Consider `O=S(=O)(Nc1ccc(O)c2ncccc12)c1ccccc1F`, for which the Potency result in assay [4] and in [14] was “inactive” throughout.
